# Measurements published in the supplement of paper PMC8728848.
# About 410 targets per protein were measured; listed, in parts, are those with the strongest signals and a random draw of the rest.
# How the values were obtained:
# Experiment in all cases: glycan array binding signal (z-score within array); higher = stronger binding
# Details in all cases: glycan notation: IUPAC condensed, linker removed
# [1] = molecular target: GlcNAc(b1-2)[GlcNAc(b1-6)]Man(a1-6)[GlcNAc(b1-4)][GlcNAc(b1-2)Man(a1-3)]Man(b1-4)GlcNAc(b1-4)GlcNAc
# Outline: (§1)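 The Consortium for Functional Glycomics database supplied 3228 glycan arrays, of which those lacking an available protein sequence were dropped. The binding signal, a within-array Z-score, was averaged across arrays of the same protein sequence and across linkers. Negative scores can be read as non-binding.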
# GlcNAc(b1-3)Fuc = molecular target: GlcNAc(b1-3)Fuc
# Outline: as §1
# GlcNAc(b1-3)Gal = molecular target: GlcNAc(b1-3)Gal
# Outline: as §1
# [2] = molecular target: GlcNAc(b1-3)Gal(b1-4)GlcNAc(b1-3)Gal(b1-4)GlcNAc(b1-2)Man(a1-3)[GlcNAc(b1-3)Gal(b1-4)GlcNAc(b1-3)Gal(b1-4)GlcNAc(b1-2)Man(a1-6)]Man(b1-4)GlcNAc(b1-4)[Fuc(a1-6)]GlcNAc
# Outline: as §1
# [3] = molecular target: GlcNAc(b1-3)Gal(b1-4)GlcNAc(b1-3)Gal(b1-4)GlcNAc(b1-3)Gal(b1-4)GlcNAc(b1-2)Man(a1-3)[GlcNAc(b1-3)Gal(b1-4)GlcNAc(b1-3)Gal(b1-4)GlcNAc(b1-3)Gal(b1-4)GlcNAc(b1-2)Man(a1-6)]Man(b1-4)GlcNAc(b1-4)[Fuc(a1-6)]GlcNAc
# Outline: as §1
# Kdn(a2-3)Gal(b1-4)Glc = molecular target: Kdn(a2-3)Gal(b1-4)Glc
# Outline: as §1
# [4] = molecular target: Man(a1-2)Man(a1-3)[Man(a1-2)Man(a1-6)]Man
# Outline: as §1
# [5] = molecular target: Neu5Ac(a2-3)Gal(b1-3)GlcNAc(b1-2)Man(a1-3)[Neu5Ac(a2-3)Gal(b1-3)GlcNAc(b1-2)Man(a1-6)]Man(b1-4)GlcNAc(b1-4)GlcNAc
# Outline: as §1
# [6] = molecular target: Neu5Ac(a2-3)Gal(b1-3)GlcNAc(b1-3)Gal(b1-3)GlcNAc
# Outline: as §1
# [7] = molecular target: Neu5Ac(a2-3)Gal(b1-3)GlcNAc(b1-3)GalNAc
# Outline: as §1
# [8] = molecular target: Neu5Ac(a2-3)Gal(b1-4)GlcNAc(b1-2)Man
# Outline: as §1
# [9] = molecular target: Neu5Ac(a2-3)Gal(b1-4)GlcNAc(b1-3)Gal(b1-3)GlcNAc
# Outline: as §1
# [10] = molecular target: Neu5Ac(a2-3)Gal(b1-4)[Fuc(a1-3)]GlcNAc(b1-6)[Gal(b1-3)]GalNAc
# Outline: as §1
# [11] = molecular target: Neu5Ac(a2-3)Gal(b1-4)[Fuc(a1-3)]GlcNAc(b1-6)[Neu5Ac(a2-3)Gal(b1-3)]GalNAc
# Outline: as §1
# [12] = molecular target: Neu5Ac(a2-3)[GalNAc(b1-4)]Gal(b1-4)GlcNAc(b1-3)GalNAc
# Outline: as §1
# Neu5Ac(a2-6)Gal(b1-4)Glc = molecular target: Neu5Ac(a2-6)Gal(b1-4)Glc
# Outline: as §1
# [13] = molecular target: Neu5Ac(a2-6)Gal(b1-4)GlcNAc(b1-6)GalNAc
# Outline: as §1
# [14] = molecular target: Neu5Ac9Ac(a2-3)Gal(b1-3)GlcNAc
# Outline: as §1
# [15] = molecular target: Neu5Ac9Ac(a2-3)Gal(b1-4)GlcNAc
# Outline: as §1
# [16] = molecular target: Neu5Gc(a2-8)Neu5Gc(a2-6)Gal(b1-4)GlcNAc
# Outline: as §1
binder,measurement,setting,value
"FGF1 (Homo sapiens), P05230 (protein) MAEGEITTFTALTEKFNLPPGNYKKPKLLYSNGGHFLRILPDGTVDGTRDRSDQHIQLQLSAESVGEVYIKSTETGQYLAMTDGLLYGSQTPNEECLFLERLEENHYNTYISKHAEKNWFVGLKKNGSCKRGPRTHYGQAILFLPLPASSED",glycan array binding signal (z-score),[1],-0.832
same,glycan array binding signal (z-score),GlcNAc(b1-3)Fuc,0.25
same,glycan array binding signal (z-score),GlcNAc(b1-3)Gal,-0.782
same,glycan array binding signal (z-score),[2],-0.417
same,glycan array binding signal (z-score),[3],1.12
same,glycan array binding signal (z-score),Kdn(a2-3)Gal(b1-4)Glc,3.53
same,glycan array binding signal (z-score),[4],-0.916
same,glycan array binding signal (z-score),[5],4.88
same,glycan array binding signal (z-score),[6],-0.881
same,glycan array binding signal (z-score),[7],-0.187
same,glycan array binding signal (z-score),[8],5.56
same,glycan array binding signal (z-score),[9],-0.884
same,glycan array binding signal (z-score),[10],0.146
same,glycan array binding signal (z-score),[11],0.465
same,glycan array binding signal (z-score),[12],-0.27
same,glycan array binding signal (z-score),Neu5Ac(a2-6)Gal(b1-4)Glc,0.536
same,glycan array binding signal (z-score),[13],4.24
same,glycan array binding signal (z-score),[14],1.47
same,glycan array binding signal (z-score),[15],-0.689
same,glycan array binding signal (z-score),[16],-0.059
